Active and inactive are the calls of the source. How the source made its calls: active means hit-call score of the fitted dose curve at least 0.9, where 1 is the maximum; inactive means score below 0.9.

This assay can be described thus: BSK_SAg_SRB: Viability Assessment in the BioMAP Diversity Plus: SAg Assay (AID 2283096).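 Further: cells read one day after compound addition; hits may be either gain or loss of signal compared with DMSO.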 The conditions noted are these: primary human HUVEC with PBMC. The method in brief: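 Compounds were added to a human vascular co-culture of umbilical vein endothelium and PBMC. After 24 h, parallel cultures were fixed with 10% TCA, stained with 0.1% sulforhodamine B and read at 560 nm. Gain or loss of signal was fitted relative to DMSO.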
On to `CCCCOC(=O)CCCCC(=O)OCCCC`, for which the outcome was inactive.

Broadly, the AC50 is the midpoint of the concentration-response curve, whichever way the signal moves. With `Oc1ccccc1O`, the AC50 was 8.32 µM (active).

With `CC(C)NCC(O)c1ccc(O)c(O)c1` (configuration not stated), the outcome was inactive.

For `CC1=C(C)S(=O)(=O)CCS1(=O)=O`, the outcome was inactive.

On to `Cc1ccc(-c2cc(C(F)(F)F)nn2-c2ccc(S(N)(=O)=O)cc2)cc1`, for which the AC50 is 27.8 µM (active).

Consider `O=C(O)c1[nH]n(-c2ccc(S(=O)(=O)O)cc2)c(=O)c1N=Nc1ccc(S(=O)(=O)O)cc1`, for which the result was inactive.

As to `O=NO`, the outcome was inactive.

With `C/C=C/c1ccc(OC)cc1`, the result was inactive.

For `COc1ccc(C(=O)Nc2nc3ccccc3c(NCc3ccccc3)c2C#N)cc1`, the result was inactive.

Take `O=C1c2c(O)cccc2Cc2cccc(O)c21`: the result was inactive.

Take `CC(=O)O`: the result was inactive.

For `Cc1ccc(C(C)(C)C)c(O)c1`, the outcome was inactive.

On to `CCCCCCCCCCCCCCCCO`, for which the result was inactive.

For the compound `COc1ccc(OC(F)(F)F)cc1CN[C@H]1CCCN[C@H]1c1ccccc1`, the AC50 was 31.1 µM (active).

As for `Nc1nc(Cl)nc2c1ncn2[C@H]1C[C@H](O)[C@@H](CO)O1`, the AC50 was 0.554 µM (active).

Consider `CO[C@@H]1COCC[C@@H]1N[C@@H]1CC[C@@](C(=O)N2CCc3ncc(C(F)(F)F)cc3C2)(C(C)C)C1`, for which the result was inactive.

`CC(COCC(C)OC(=O)c1ccccc1)OC(=O)c1ccccc1` (configuration not stated): the result was inactive.

On to `CCCCCCC(CCCCCCCCCCC(=O)OCC(COC(C)=O)OC(C)=O)OC(C)=O` (configuration not stated), for which the result was inactive.

Regarding `O=C1O[C@H]([C@H](O)CO)C(O)=C1O`, the result was inactive.

Consider `CCCCCCC(C=O)=Cc1ccccc1`, for which the AC50 is 35.3 µM (active).

On to `O=C(O)CN(CC(=O)O)CC(=O)O`, for which the result was inactive.

Turning to `CCc1nc(N)nc(N)c1-c1ccc(Cl)cc1`, the result was inactive.

The values are drawn from PubChem BioAssay (EPA / NIEHS).
